Test results as given in PubChem BioAssay (NCI).
“And” between values parts separate entries of the source, which are not always exact repeats. Identical values can stand only once. This is part of a sample that, as a whole, favours compounds with a hit. Of some 83,000 tested, about 20% had one in any assay.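 Treatment: one concentration, 48 hours, 96-well format. Scoring: percent growth, with anything below 10 considered active.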 The source made the active and inactive calls.

Columns and labels:
Assay in all cases: NCI-60 one-dose screen, 48 h (100 = growth as untreated, 0 = no growth, -100 = all killed)
[1] = system: HCT-15 colon
[2] = system: HT29 colon
[3] = system: SNB-75 CNS; settings: 10 µM unless noted
[4] = system: SNB-19 CNS
[5] = system: U251 CNS; settings: 10 µM unless noted
[6] = system: PC-3 prostate
[7] = system: SK-MEL-5 melanoma
[8] = system: UACC-62 melanoma
[9] = system: LOX IMVI melanoma
[10] = system: SK-MEL-28 melanoma

Measured: growth

CCC(=O)Sc1ccccc1C(=O)Nc1ccc(Cl)cc1
inactive: [1]; 10 µM unless noted 46% | [2]; 10 µM unless noted 17% | [3] 76.7% | [4]; 10 µM unless noted 76.1% | [5] 36.5% | [6]; 10 µM unless noted 66.9% | [7]; 10 µM unless noted 25.2% | [8]; 10 µM unless noted 54.1% | [9]; 10 µM unless noted 42.2% | [10]; 10 µM unless noted 49.8%

Nc1nc(N)c2nc(CNc3ccc(C(=O)NC(CCC(=O)O)C(=O)O)cc3)cnc2n1 (stereo unspecified)
inactive: [1]; 10 µM unless noted 27% and 26% | [2]; 10 µM unless noted 32.5% and 18.5% | [3] 64.3% and 41.4% | [4]; 10 µM unless noted 51% and 44.4% | [5] 37.9% and 26.9% | [6]; 10 µM unless noted 43.3% and 26.6% | [7]; 10 µM unless noted 24.6% and 23.9% | [8]; 10 µM unless noted 25.3% and 24.3% | [9]; 10 µM unless noted 12% and 13.1% | [10]; 10 µM unless noted 67% and 96.9%

O=[N+]([O-])c1ccc(N=Nc2ccc(O)cc2O)cc1
inactive: [1]; 10 µM unless noted 36.9% | [2]; 10 µM unless noted 75.7% | [3] 70.3% | [4]; 10 µM unless noted 53.7% | [5] 38.4% | [6]; 10 µM unless noted 32.1% | [7]; 10 µM unless noted 43.3% | [8]; 10 µM unless noted 36.4% | [9]; 10 µM unless noted 51.8% | [10]; 10 µM unless noted 44.2%

CC(=Nc1ccc(N(C)C)cc1)c1ccccc1
inactive: [1]; 10 µM unless noted 68.5% | [2]; 10 µM unless noted 35.2% | [3] 86% | [4]; 10 µM unless noted 45% | [5] 27.2% | [6]; 10 µM unless noted 37.8% | [7]; 10 µM unless noted 54.6% | [8]; 10 µM unless noted 68% | [9]; 10 µM unless noted 60.2% | [10]; 10 µM unless noted 65.4%

NC(=O)/C=C/C(=O)c1c(Cl)cccc1Cl
active: [1]; 10 µM unless noted -61.2% | [2]; 10 µM unless noted -39.6% | [3] -99.5% | [4]; 10 µM unless noted 9.41% | [5] -59.1% | [6]; 10 µM unless noted -96% | [7]; 10 µM unless noted -94.5% | [8]; 10 µM unless noted -71.1% | [9]; 10 µM unless noted -43.5% | [10]; 10 µM unless noted -99.1%

O=C(Nc1cccc(Br)c1)Oc1cccc2cccnc12
inactive: [1]; 10 µM 94.1% | [2]; 10 µM 92.1% | [2]; 100 µM 57.8% | [4]; 10 µM 100% | [4]; 100 µM 48.7% | [5] 21.1% [100 µM] | [6]; 10 µM 92.9% | [6]; 100 µM 11.7% | [7]; 10 µM 101% | [8]; 10 µM 97.5% | [8]; 100 µM 11.7% | [9]; 10 µM 102% | [10]; 10 µM 105% | [10]; 100 µM 48.2%
active: [1]; 100 µM 5.53% | [7]; 100 µM 2.15% | [9]; 100 µM -3.16%

S=C(N/N=C/c1ccccn1)Nc1ccccn1
inactive: [1]; 10 µM unless noted 23.8% | [2]; 10 µM unless noted 10.4% | [3] 46.1% | [4]; 10 µM unless noted 50.5% | [5] 10.1% | [6]; 10 µM unless noted 33.4% | [10]; 10 µM unless noted 21.5%
active: [7]; 10 µM unless noted -22.2% | [8]; 10 µM unless noted 1.53% | [9]; 10 µM unless noted 5.96%

CCC1OC(OC)C=CC1=O (stereo unspecified)
inactive: [1]; 10 µM unless noted 109% | [2]; 10 µM unless noted 113% | [3] 95% | [4]; 10 µM unless noted 91.5% | [5] 113% | [6]; 10 µM unless noted 97.1% | [7]; 10 µM unless noted 103% | [8]; 10 µM unless noted 85% | [9]; 10 µM unless noted 103% | [10]; 10 µM unless noted 106%

COc1ccc(-c2cscc2N)cc1
inactive: [1]; 10 µM 63.1% | [1]; 100 µM 63.9% | [2]; 10 µM 97.7% | [2]; 100 µM 52% | [4]; 10 µM 82.9% | [4]; 100 µM 57.6% | [5] 38.5% [100 µM] | [6]; 10 µM 98.4% | [6]; 100 µM 41.4% | [8]; 10 µM 43.4% | [9]; 10 µM unless noted 45.7% | [10]; 10 µM 96.4% | [10]; 100 µM 51.4%
active: [8]; 100 µM -9.3%

Cc1cc(C(C)(CC(C)C)c2ccc(O)c(C)c2)ccc1O
inactive: [1]; 10 µM unless noted 85.5% | [2]; 10 µM unless noted 98.7% | [3] 75.8% | [4]; 10 µM unless noted 109% | [5] 94.3% | [6]; 10 µM unless noted 93.2% | [7]; 10 µM unless noted 97.5% | [8]; 10 µM unless noted 71.1% | [9]; 10 µM unless noted 97% | [10]; 10 µM unless noted 114%

O=C(O)C1C2CC3C(OC(=O)C31)C2Br (stereo unspecified)
inactive: [1]; 10 µM unless noted 97.3% and 101% | [2]; 10 µM unless noted 84.9% and 105% | [3] 106% and 80.7% | [4]; 10 µM unless noted 97.3% and 107% | [5] 92.3% and 91.1% | [6]; 10 µM unless noted 90.4% and 105% | [7]; 10 µM unless noted 103% and 93.2% | [8]; 10 µM unless noted 93.5% and 107% | [9]; 10 µM unless noted 101% and 95.2% | [10]; 10 µM unless noted 100% and 103%
